Experimental data: ChEMBL document CHEMBL2218924, “A broad activity screen in support of a chemogenomic map for kinase signalling research and drug discovery” (Biochem J, 2013); call rule not given here

Key:
[1] = biological target: Homeodomain-interacting protein kinase 3 (Homo sapiens) (UniProt Q9H422); settings: at 10 µM
[2] = biological target: Tyrosine-protein kinase HCK (Homo sapiens) (UniProt P08631); settings: at 1 µM
[3] = biological target: Tyrosine-protein kinase HCK (Homo sapiens) (UniProt P08631); settings: at 10 µM
[4] = biological target: Tyrosine-protein kinase HCK (Homo sapiens) (UniProt P08631); settings: at 1 µM; remark: listed apart in the source
[5] = biological target: Tyrosine-protein kinase HCK (Homo sapiens) (UniProt P08631); settings: at 10 µM; remark: listed apart in the source
[6] = biological target: Insulin-like growth factor 1 receptor (Homo sapiens) (UniProt P08069); settings: at 1 µM
[7] = biological target: Insulin-like growth factor 1 receptor (Homo sapiens) (UniProt P08069); settings: at 10 µM
[8] = biological target: T1, Protein kinase C zeta type (Homo sapiens) (UniProt Q05513); settings: at 10 µM
T1 sequence (whole entry): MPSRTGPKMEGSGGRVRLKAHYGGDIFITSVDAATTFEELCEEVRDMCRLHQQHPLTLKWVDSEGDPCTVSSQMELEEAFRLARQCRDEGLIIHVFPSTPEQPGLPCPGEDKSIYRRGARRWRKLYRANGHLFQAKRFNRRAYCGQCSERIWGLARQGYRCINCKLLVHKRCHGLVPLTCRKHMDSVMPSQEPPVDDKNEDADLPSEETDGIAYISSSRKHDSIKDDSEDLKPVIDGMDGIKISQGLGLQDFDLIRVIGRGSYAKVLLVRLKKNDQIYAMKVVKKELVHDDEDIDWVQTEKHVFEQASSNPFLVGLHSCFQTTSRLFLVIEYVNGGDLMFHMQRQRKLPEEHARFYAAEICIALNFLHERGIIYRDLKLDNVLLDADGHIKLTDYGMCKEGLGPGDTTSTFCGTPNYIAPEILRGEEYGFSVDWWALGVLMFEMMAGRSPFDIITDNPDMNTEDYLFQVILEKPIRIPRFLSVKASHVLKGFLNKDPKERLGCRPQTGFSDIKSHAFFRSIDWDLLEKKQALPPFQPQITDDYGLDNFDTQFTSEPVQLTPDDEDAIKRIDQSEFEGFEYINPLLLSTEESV

[9] = biological target: Protein kinase C eta type (Homo sapiens) (UniProt P24723); settings: at 1 µM
[10] = biological target: Protein kinase C eta type (Homo sapiens) (UniProt P24723); settings: at 10 µM
[11] = biological target: Protein kinase C theta type (Homo sapiens) (UniProt Q04759); settings: at 1 µM
[12] = biological target: Protein kinase C theta type (Homo sapiens) (UniProt Q04759); settings: at 10 µM
[13] = biological target: T2, Protein kinase C iota type (Homo sapiens) (UniProt P41743); settings: at 1 µM
T2 sequence (whole entry): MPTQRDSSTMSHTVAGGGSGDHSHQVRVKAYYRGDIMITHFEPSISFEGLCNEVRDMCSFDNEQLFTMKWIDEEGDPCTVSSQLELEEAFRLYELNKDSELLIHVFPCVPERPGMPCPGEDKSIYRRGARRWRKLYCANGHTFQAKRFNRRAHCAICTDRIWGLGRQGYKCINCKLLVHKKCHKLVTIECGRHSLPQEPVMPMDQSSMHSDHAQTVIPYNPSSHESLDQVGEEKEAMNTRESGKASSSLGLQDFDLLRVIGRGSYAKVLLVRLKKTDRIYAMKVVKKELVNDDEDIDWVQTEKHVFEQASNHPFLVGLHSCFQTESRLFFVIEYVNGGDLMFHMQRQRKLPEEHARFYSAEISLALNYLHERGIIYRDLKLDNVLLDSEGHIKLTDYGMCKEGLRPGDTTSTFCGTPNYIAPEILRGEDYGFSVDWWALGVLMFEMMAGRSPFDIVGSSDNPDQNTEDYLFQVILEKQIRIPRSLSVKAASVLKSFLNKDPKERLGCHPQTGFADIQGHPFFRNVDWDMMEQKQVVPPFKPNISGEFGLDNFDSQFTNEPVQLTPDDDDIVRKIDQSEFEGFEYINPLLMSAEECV

[14] = biological target: T2, Protein kinase C iota type (Homo sapiens); settings: at 10 µM
[15] = biological target: T3, Serine/threonine-protein kinase D1 (Homo sapiens) (UniProt Q15139); settings: at 1 µM
T3 sequence (whole entry): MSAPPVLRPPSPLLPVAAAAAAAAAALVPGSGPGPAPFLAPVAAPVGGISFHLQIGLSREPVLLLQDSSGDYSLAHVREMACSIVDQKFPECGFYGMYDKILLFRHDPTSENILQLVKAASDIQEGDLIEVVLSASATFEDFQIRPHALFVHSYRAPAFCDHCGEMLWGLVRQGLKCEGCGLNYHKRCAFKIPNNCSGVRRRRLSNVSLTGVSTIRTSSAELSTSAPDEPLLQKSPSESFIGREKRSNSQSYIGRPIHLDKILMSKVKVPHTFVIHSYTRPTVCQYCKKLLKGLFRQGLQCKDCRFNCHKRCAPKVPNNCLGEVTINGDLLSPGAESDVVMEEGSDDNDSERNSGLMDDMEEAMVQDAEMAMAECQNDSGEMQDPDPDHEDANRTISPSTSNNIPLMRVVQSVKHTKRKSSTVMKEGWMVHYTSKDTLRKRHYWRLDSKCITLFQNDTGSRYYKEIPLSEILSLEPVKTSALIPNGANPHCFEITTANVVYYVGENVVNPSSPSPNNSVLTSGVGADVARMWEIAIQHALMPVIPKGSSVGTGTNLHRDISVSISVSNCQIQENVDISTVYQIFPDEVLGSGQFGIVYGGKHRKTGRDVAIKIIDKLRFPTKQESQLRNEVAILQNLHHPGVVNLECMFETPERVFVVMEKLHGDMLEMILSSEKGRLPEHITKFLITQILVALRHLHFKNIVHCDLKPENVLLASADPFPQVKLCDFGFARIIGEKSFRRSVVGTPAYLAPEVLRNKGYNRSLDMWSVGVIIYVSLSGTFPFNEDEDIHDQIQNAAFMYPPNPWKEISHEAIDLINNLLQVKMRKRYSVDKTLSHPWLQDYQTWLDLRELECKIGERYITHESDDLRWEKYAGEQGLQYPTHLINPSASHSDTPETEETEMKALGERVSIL

[16] = biological target: T3, Serine/threonine-protein kinase D1 (Homo sapiens); settings: at 10 µM
[17] = biological target: T4, Serine/threonine-protein kinase D2 (Homo sapiens) (UniProt Q9BZL6); settings: at 1 µM
T4 sequence (whole entry): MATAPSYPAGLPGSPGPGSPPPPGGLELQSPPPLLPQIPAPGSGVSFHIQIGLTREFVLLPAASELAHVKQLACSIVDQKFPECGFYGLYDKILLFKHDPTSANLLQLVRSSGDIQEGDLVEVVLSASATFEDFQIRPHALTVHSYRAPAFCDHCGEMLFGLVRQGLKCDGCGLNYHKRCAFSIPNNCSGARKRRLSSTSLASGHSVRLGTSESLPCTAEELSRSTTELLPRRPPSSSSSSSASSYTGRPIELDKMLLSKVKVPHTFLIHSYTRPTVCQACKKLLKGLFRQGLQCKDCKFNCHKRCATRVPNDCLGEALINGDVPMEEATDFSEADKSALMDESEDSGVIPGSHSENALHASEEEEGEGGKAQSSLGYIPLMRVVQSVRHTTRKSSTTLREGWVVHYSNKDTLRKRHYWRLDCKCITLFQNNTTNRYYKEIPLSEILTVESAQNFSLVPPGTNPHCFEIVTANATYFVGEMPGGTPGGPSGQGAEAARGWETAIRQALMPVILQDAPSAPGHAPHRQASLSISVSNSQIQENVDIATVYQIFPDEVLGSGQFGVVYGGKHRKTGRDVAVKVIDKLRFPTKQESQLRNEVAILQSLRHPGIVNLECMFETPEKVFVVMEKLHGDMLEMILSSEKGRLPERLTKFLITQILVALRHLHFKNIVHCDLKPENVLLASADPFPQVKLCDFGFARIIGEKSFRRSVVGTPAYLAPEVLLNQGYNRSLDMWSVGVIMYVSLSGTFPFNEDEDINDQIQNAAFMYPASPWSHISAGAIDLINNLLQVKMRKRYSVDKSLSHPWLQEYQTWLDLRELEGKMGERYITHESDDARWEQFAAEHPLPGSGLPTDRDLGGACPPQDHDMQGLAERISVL

[18] = biological target: T4, Serine/threonine-protein kinase D2 (Homo sapiens); settings: at 10 µM
[19] = biological target: T5, Serine/threonine-protein kinase haspin (Homo sapiens) (UniProt Q8TF76); settings: at 1 µM
T5 sequence (whole entry): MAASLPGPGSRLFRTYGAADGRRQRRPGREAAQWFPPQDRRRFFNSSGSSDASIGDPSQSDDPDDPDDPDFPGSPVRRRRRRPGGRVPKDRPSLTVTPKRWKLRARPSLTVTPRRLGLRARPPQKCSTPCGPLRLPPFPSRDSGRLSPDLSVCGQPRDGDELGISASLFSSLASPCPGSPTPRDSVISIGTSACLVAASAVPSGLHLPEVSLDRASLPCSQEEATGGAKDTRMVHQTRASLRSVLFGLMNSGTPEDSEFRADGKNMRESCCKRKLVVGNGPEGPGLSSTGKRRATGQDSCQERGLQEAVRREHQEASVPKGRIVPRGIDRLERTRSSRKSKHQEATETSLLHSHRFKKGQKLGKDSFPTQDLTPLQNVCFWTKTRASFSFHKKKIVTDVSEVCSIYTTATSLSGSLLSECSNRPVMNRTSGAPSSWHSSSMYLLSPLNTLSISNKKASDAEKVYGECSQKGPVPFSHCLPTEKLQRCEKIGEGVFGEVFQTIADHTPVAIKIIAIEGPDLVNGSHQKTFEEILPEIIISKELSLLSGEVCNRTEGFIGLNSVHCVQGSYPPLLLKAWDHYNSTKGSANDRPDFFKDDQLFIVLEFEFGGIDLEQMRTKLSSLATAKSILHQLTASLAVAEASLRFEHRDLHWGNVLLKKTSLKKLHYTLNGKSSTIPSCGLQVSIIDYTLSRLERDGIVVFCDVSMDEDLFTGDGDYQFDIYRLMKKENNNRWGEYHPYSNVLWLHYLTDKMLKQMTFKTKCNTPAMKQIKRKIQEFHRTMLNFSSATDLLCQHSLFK

[20] = biological target: T5, Serine/threonine-protein kinase haspin (Homo sapiens); settings: at 10 µM

Homeodomain-interacting protein kinase 3 (Homo sapiens), sequence (Q9H422 whole entry, looked up): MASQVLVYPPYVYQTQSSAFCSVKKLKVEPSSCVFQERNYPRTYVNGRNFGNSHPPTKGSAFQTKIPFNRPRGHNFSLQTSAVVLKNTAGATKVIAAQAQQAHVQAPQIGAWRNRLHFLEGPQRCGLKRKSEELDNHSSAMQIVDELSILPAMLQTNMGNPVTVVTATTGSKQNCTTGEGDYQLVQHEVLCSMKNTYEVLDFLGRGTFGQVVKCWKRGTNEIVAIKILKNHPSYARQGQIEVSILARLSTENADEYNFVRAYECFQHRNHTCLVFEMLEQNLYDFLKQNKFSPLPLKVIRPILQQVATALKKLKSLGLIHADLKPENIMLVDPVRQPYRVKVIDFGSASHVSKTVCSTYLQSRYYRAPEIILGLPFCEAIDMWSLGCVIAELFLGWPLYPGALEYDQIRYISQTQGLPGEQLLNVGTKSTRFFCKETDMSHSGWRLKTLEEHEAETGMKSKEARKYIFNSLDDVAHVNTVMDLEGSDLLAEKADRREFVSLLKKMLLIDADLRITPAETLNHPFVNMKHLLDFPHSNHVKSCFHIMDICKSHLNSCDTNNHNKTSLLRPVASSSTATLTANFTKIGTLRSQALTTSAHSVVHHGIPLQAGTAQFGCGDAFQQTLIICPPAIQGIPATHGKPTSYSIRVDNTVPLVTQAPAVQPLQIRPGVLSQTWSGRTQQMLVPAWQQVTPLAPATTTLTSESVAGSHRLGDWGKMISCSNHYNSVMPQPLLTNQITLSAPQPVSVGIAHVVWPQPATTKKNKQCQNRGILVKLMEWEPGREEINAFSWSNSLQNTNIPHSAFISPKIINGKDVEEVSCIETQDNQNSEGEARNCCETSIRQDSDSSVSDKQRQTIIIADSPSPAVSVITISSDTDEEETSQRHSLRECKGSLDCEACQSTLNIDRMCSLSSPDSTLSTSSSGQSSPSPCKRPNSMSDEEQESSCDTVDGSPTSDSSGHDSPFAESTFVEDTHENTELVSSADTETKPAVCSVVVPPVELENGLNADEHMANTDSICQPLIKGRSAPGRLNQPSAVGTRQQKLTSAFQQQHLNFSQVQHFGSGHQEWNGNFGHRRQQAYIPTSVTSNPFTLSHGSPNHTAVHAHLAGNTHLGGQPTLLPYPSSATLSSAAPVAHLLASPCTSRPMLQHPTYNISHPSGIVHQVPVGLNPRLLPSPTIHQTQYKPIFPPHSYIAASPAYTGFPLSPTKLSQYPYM
Protein kinase C eta type (Homo sapiens), sequence (P24723 whole entry): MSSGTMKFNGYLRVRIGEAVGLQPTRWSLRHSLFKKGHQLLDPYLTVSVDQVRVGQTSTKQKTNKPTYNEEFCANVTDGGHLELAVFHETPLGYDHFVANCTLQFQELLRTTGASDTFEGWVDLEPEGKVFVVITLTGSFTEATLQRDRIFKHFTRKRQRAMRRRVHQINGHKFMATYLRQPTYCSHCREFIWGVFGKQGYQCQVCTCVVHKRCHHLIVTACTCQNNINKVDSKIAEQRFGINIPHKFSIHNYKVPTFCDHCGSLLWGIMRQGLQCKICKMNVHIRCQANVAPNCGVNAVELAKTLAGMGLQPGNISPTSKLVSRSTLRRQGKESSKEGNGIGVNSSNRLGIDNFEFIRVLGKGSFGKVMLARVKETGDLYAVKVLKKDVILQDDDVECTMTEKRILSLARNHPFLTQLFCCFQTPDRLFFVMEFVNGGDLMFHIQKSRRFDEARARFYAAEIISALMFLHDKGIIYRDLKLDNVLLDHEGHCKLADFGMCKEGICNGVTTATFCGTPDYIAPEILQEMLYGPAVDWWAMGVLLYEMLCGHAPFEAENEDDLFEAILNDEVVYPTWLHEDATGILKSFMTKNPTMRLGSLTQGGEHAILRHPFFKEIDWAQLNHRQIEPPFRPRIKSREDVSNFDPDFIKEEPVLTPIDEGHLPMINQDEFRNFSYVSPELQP
Insulin-like growth factor 1 receptor (Homo sapiens), sequence (P08069 31-736 limits assumed): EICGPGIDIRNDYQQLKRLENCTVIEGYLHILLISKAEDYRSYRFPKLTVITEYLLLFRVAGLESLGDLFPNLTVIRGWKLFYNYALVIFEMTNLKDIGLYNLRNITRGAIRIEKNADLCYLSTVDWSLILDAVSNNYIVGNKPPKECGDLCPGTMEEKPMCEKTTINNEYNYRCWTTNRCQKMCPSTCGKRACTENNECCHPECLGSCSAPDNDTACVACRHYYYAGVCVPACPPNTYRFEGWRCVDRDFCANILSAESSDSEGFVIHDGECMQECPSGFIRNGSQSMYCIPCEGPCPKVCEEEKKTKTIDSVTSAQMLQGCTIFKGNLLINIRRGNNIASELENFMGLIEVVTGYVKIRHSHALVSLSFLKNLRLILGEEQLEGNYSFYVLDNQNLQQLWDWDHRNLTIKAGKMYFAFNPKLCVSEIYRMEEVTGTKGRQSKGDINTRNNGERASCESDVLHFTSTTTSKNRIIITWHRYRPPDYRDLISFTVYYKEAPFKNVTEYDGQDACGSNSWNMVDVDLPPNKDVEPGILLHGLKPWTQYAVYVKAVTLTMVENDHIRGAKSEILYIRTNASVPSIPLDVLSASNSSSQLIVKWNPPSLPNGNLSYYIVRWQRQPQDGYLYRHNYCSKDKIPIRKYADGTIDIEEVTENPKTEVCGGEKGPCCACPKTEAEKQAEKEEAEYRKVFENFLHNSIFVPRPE
Insulin-like growth factor 1 receptor (Homo sapiens), sequence (P08069 741-1367 limits assumed): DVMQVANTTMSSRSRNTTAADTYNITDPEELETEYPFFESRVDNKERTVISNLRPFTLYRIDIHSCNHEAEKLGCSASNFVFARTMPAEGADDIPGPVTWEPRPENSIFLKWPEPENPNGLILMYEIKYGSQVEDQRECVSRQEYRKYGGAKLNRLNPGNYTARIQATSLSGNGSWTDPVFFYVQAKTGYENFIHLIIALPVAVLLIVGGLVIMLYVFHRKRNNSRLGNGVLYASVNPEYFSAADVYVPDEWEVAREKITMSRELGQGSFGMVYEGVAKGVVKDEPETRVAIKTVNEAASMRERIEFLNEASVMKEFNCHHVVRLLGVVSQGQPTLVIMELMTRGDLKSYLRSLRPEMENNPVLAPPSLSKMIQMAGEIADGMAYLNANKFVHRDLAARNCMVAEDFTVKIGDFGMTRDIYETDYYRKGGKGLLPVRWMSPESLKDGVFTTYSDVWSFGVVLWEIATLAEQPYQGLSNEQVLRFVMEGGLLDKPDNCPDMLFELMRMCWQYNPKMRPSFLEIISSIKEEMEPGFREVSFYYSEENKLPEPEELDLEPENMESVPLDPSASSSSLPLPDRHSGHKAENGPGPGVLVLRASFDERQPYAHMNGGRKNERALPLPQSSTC
Protein kinase C theta type (Homo sapiens), sequence (Q04759 whole entry, looked up): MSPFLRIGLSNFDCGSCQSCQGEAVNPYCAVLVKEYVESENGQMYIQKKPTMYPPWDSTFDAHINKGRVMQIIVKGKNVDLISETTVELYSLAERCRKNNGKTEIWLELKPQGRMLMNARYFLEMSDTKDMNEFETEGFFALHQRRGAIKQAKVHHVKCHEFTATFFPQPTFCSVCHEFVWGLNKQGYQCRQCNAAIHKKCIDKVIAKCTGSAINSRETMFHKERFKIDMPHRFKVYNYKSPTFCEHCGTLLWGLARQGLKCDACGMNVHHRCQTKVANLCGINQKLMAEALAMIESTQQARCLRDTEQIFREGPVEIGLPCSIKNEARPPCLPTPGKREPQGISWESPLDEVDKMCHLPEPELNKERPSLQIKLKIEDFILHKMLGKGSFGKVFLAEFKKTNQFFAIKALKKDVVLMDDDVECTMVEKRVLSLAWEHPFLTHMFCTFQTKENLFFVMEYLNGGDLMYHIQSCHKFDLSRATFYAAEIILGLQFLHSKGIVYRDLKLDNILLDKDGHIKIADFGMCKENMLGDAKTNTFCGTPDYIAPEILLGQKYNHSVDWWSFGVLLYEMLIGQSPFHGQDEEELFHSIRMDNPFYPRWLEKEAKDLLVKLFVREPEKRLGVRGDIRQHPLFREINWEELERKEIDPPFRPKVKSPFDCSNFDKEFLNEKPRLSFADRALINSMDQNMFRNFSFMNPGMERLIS
Tyrosine-protein kinase HCK (Homo sapiens), sequence (P08631 2-526 limits assumed): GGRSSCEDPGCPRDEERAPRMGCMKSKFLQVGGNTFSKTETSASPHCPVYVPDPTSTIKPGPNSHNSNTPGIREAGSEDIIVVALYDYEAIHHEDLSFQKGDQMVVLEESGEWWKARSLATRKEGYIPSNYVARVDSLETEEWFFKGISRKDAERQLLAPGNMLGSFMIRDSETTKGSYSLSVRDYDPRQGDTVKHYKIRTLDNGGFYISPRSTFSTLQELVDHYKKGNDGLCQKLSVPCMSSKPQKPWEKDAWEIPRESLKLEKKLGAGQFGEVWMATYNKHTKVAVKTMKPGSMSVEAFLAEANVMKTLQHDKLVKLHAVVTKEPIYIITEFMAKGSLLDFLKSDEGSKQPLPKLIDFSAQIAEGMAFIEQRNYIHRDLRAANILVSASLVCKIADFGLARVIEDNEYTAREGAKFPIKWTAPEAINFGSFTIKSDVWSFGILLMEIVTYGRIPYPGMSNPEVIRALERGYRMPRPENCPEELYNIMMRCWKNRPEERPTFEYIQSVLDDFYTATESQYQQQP

Structure (SMILES)	residual activity [1]	residual activity [2]	residual activity [3]	residual activity [4]	residual activity [5]	residual activity [6]	residual activity [7]	residual activity [8]	residual activity [9]	residual activity [10]	residual activity [11]	residual activity [12]	residual activity [13]	residual activity [14]	residual activity [15]	residual activity [16]	residual activity [17]	residual activity [18]	residual activity [19]	residual activity [20]
COc1cc2ncnc(Nc3ccc(Oc4ccccc4)cc3)c2cc1OC	105%	4%	5%	20%	3%	117%	112%	104%	98%	83%	108%	112%	90% (inactive)	76%	95%	103%	106%	106%	–	–
CC#CC(=O)Nc1cc2c(Nc3ccc(F)c(Cl)c3)ncnc2cn1	95%	85%	88%	95%	88%	147%	86%	103%	90%	84%	96%	96%	87% (inactive)	106%	89%	84%	105%	114%	119%	98%
Cc1cc2ncc(-c3ccccc3)nc2cc1C	107%	68%	55%	105%	99%	131%	144%	104%	107%	84%	110%	102%	83% (inactive)	78%	–	–	104%	110%	87%	83%
Cc1cncc2cccc(S(=O)(=O)N3CCCN(C(=O)CN)C[C@H]3C)c12	–	69%	60%	98%	73%	134%	–	50%	27%	4%	21%	3%	82% (inactive)	75%	83%	71%	–	–	91%	62%
CO[C@H]1[C@@H](OC)C[C@H](C)[C@@H](OC)C2=CC(=O)C=C(NC(=O)/C(C)=C/C=C/[C@H](OC)[C@@H](OC(N)=O)/C(C)=C/[C@@H]1C)C2=O	105%	78%	76%	–	103%	137%	113%	106%	118%	83%	100%	98%	92% (inactive)	71%	119%	102%	102%	110%	88%	78%
COc1ccc(S(=O)(=O)N(CCO)c2ccccc2CN(C)C/C=C/c2ccc(Cl)cc2)cc1	102%	87%	45%	98%	90%	121%	114%	–	78%	89%	89%	93%	117% (inactive)	110%	83%	77%	102%	99%	82%	49%
Ic1cccc(CSc2nnc(-c3ccncc3)o2)c1	100%	74%	56%	85%	89%	96%	124%	98%	59%	62%	68%	58%	109% (inactive)	107%	72%	71%	97%	98%	104%	85%
